Consider 17 molecules from PubChem BioAssay.

Test [1] in a line: binders of probe aFSTL3 on microarray, primary screen, stem cell growth factor project, biochemical, small-molecule microarray, fluorescence 635/667 (AID 1064).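 Note: measures binding of the biotinylated anti-FSTL3 antibody to printed compounds.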 Conditions: higher = more signal.
A short description of test [2]: binders from COS7 lysate, DM2A8 probe, primary screen, torsin A project, cell lysate, small-molecule microarray, fluorescence 635/667 (AID 1065). The conditions noted are these: higher = more signal, COS7 lysate expressing mutant human TOR1A.
Test [3] in a line: binders of probe aFGF2 on microarray, primary screen, stem cell growth factor project, biochemical, small-molecule microarray, fluorescence 635/667 (AID 1067).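 Note: measures binding of biotinylated aFGF2 protein to printed compounds on slides; z-score merges feature fluorescence and signal-to-noise across triplicate slides.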 Conditions: higher = more signal.
Test [4] is described as follows: binders of probe aFGF10 on microarray, primary screen, stem cell growth factor project, biochemical, small-molecule microarray, fluorescence 635/667 (AID 1071).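 Note: score merges 667 nm spot intensity and signal to noise from triplicate slides.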 Conditions: higher = more signal.
The target in test [5] is Neurogenic locus notch homolog protein 2 (Homo sapiens) (UniProt Q04721). The test can be described thus: Notch2 binders on small-molecule microarrays, primary screen, biochemical, small-molecule microarray, 635 nm fluorescence, stem cell growth factors (AID 1073). The conditions noted are these: Notch2 binding, higher = more signal.
Chain of Neurogenic locus notch homolog protein 2 (Homo sapiens) (Q04721 whole entry, looked up, canonical isoform): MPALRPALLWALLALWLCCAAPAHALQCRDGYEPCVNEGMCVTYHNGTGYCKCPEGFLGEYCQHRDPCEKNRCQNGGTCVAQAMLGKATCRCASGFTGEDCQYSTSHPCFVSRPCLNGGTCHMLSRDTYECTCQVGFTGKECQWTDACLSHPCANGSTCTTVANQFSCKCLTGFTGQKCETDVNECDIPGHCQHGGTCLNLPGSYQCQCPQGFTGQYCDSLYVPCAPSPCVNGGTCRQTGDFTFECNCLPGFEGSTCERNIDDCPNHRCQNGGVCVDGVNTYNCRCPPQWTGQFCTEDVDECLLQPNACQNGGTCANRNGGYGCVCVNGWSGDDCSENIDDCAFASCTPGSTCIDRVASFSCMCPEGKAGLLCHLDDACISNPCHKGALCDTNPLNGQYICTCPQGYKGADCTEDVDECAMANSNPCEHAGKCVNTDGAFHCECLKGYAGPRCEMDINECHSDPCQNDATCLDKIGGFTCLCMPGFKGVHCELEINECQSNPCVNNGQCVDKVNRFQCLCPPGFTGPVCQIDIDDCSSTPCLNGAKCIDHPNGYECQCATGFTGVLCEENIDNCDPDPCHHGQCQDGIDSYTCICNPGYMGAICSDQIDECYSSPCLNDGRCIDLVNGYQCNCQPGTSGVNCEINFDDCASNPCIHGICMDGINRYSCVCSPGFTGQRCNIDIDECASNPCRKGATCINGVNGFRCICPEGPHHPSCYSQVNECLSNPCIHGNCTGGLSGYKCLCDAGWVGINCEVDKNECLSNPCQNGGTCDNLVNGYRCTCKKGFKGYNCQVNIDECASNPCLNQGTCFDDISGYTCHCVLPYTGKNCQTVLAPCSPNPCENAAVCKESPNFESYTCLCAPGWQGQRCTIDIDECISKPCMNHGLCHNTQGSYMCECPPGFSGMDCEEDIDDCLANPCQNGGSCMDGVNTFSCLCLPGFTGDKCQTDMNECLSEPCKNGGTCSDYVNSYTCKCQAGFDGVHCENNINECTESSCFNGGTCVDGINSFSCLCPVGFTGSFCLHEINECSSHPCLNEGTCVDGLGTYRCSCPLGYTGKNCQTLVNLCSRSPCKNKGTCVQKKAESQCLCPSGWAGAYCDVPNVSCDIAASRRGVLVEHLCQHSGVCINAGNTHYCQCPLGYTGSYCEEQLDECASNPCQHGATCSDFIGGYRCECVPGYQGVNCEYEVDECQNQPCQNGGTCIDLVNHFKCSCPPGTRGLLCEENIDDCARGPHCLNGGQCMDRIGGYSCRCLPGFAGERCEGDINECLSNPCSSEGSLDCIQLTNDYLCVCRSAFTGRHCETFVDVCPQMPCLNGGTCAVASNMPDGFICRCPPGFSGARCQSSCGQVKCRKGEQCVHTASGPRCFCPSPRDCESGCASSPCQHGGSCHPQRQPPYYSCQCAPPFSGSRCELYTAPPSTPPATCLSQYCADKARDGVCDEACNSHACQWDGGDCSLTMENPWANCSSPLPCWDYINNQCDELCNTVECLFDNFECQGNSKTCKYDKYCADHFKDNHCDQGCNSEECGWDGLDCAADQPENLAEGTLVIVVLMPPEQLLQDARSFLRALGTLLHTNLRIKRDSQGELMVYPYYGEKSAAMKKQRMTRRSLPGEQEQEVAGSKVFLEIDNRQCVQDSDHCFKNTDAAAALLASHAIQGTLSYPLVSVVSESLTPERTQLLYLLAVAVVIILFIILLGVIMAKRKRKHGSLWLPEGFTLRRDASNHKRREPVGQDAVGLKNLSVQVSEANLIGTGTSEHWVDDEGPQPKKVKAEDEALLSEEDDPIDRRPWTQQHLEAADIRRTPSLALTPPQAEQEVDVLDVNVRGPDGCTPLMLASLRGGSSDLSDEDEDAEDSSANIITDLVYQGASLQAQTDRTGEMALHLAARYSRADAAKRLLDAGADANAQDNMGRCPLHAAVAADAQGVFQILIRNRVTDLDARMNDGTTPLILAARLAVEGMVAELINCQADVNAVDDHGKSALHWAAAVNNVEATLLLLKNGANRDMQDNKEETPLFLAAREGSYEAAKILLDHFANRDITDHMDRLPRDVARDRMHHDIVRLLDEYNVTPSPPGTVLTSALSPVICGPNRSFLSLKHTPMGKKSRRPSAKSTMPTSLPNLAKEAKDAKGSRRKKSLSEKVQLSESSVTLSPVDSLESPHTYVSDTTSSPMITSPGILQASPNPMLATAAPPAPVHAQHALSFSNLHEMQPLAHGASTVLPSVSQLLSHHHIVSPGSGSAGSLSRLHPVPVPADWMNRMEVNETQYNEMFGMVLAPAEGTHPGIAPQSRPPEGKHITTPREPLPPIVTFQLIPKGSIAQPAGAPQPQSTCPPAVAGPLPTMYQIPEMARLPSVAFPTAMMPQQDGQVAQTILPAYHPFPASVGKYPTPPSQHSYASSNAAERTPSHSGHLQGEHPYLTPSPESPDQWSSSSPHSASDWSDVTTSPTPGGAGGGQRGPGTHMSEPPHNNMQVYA
Test [6] deals with Pro-neuregulin-1, membrane-bound isoform (Homo sapiens) (UniProt Q02297). The test can be described thus: NRG1 binders on small-molecule microarrays, primary screen, psychiatric disease protein project, biochemical, small-molecule microarray, fluorescence 635/667 (AID 1075).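 Note: score combines 667 nm spot fluorescence with signal to noise.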 The conditions noted are these: NRG1 binding, 635 nm fluorescence, higher = more signal.
Chain of Pro-neuregulin-1, membrane-bound isoform (Homo sapiens) (Q02297 whole entry, looked up, the tested form may be a part, canonical isoform): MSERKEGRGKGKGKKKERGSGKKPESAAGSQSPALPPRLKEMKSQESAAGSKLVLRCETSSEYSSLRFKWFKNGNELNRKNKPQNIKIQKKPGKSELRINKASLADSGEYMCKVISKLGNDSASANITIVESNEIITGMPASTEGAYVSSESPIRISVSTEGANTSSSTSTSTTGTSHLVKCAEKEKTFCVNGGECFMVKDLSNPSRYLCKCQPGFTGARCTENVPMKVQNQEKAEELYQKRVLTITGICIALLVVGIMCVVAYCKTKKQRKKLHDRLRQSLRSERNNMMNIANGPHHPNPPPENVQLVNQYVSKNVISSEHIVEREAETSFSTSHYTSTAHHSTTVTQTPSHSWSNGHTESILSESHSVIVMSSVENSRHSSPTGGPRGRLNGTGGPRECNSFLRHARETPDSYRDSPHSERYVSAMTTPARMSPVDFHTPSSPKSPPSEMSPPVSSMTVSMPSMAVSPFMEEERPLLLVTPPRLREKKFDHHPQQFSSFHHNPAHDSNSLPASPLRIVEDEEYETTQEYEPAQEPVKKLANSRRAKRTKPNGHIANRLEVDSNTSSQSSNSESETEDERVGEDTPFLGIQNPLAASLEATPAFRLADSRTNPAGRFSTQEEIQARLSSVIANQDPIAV
The subject of test [7] is Neuregulin-1 EGF-like domain. Kind of test: binders of neuregulin-1 EGF-like domain, primary screen, biochemical, small-molecule microarray, 635 nm fluorescence (AID 1081).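 Note: binding of the protein to compounds printed on small-molecule microarray slides.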 Conditions: small-molecule microarray binding, higher = more signal.
A short description of test [8]: FRG1 promoter luciferase signal modulators, primary screen, FRG1 inhibition for FSHD, cell-based, C2C12 myotubes, firefly/Renilla luciferase, luminescence (AID 1084). Conditions: higher = more signal, called active from +8 up or from −8 down.
Test [9] is described as follows: binders of probe aFST on microarray, primary screen, stem cell growth factor project, biochemical, small-molecule microarray, fluorescence 635/667 (AID 1086).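 Note: score merges 667 nm fluorescence with signal-to-noise of each printed compound spot.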 The conditions noted are these: higher = more signal.
The nature of test [10]: binders of probe aHhip on microarray, primary screen, stem cell growth factor project, biochemical, small-molecule microarray, fluorescence 635/667 (AID 1087).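 Note: score merges spot fluorescence at 667nm with spot signal to noise ratio.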 Conditions: higher = more signal.

Calls of active or inactive are those of the source.

Turning to `C=CCN1C(=O)[C@]2(CCS(=O)(=O)c3ccccc3)N=C(c3ccc(OCCCO)cc3)O[C@@H]2c2ccccc21`, the composite z-score was -0.104 in test [1]; 0.264 in test [2]; 0.0109 in test [3]; 0.162 in test [4]; 0.84 in [5]; 0.445 in test [6]. In addition, the composite z-score in test [7] is 1.28; in test [9], 0.454; in test [10], -0.121. Further, in test [8], the z-score was -1.9 (inactive).

Turning to `CC1=C2[C@@H](CCc3ccccc3)OB(O)C[C@@H]2[C@@H]2C(=O)N(C)C(=O)[C@@H]2C1`, the composite z-score is -0.366 in [1]; -0.19 in [2]; -0.104 in [3]; 0.496 in test [4]; 0.849 in test [5]; 1.09 in test [6]. Moreover, the results for the composite z-score in test [7], in test [9] and in test [10] were -0.0884, 0.438 and -0.171, respectively. Besides, the z-score in test [8] was 1.26 (inactive).

On to `C=CCNC(=O)[C@@H]1[C@H]2C(=O)O[C@H](c3ccccc3)[C@H](c3ccccc3)N2[C@H](c2ccccc2OCCO)[C@@]12C(=O)Nc1ccc(C#CCC(C(=O)OC)C(=O)OC)cc12`, for which the composite z-score in test [1] was -0.44; in [2], 0.491; in [3] it was -0.116; in test [4], 0.422; in test [5], 0.894; in test [6], 1.39. Besides, the composite z-score in test [7] is 1.28; in test [9], -0.437; in [10] it was -0.347. Besides, in [8], the z-score was 1.1 (inactive).

With `CCCCCN1CC=CC23O[C@@H]4/C=C\CCCOC(=O)C4[C@H]2C(=O)N(C(C)CO)[C@@H]3C1=O` (stereo not given in full), the composite z-score in [1] was 0.378; in [2] it was -1.3; in test [3], -0.219; in [4], -0.756; in test [5] it was -0.814; in test [6], 1.15. For the same molecule, the values for the composite z-score in [7], in [9] and in [10] were 1.16, -0.738 and -0.399, respectively. The z-score in test [8] was -0.508 (inactive).

Consider `CCC1=C2CN(Cc3ccccc3)[C@@H](C(=O)Cc3ccccc3)C2C=CCC1` (stereo not given in full), for which the composite z-score in test [1] was -0.317; in [2], -0.756; in [3], -0.0909; in test [4] it was 0.083; in test [5], -0.227; in [6] it was 0.271. For the same molecule, the composite z-score in test [7] was 0.441; in test [9], 0.0633; in test [10], -0.0994. Also, the z-score in test [8] was -1.02 (inactive).

Regarding `COc1ccc(C#Cc2ccc3c(c2)[C@]2(C(=O)N3)[C@H](C(=O)O)[C@H]3C(=O)O[C@H](c4ccccc4)[C@H](c4ccccc4)N3[C@@H]2c2ccc(O)cc2)cc1`, the composite z-score is 0.499 in [1]; 0.928 in test [2]; -0.0557 in [3]; 0.221 in test [4]; -0.0571 in test [5]; 0.418 in test [6]. In addition, the figures for the composite z-score in test [7], in [9] and in [10] were 1.28, 0.105 and -0.134, respectively. The z-score in test [8] was 0.247 (inactive).

With `CC(C)N1CC=CC23O[C@@H]4C=CCCOC(=O)C4[C@H]2C(=O)N(CCCO)[C@@H]3C1=O` (stereo not given in full), the composite z-score in test [1] is -0.339; in test [2] it was -0.0962; in test [3], -0.12; in test [4], -0.458; in test [5] it was -0.693; in [6] it was -0.491. Besides, the results for the composite z-score in test [7], in test [9] and in test [10] were 0.059, 0.002 and 0.0505, respectively. The z-score in test [8] was -0.395 (inactive).

In the case of `C=CCC(OC(C)=O)[C@@H]1[C@@H](N(Cc2cccc3ccccc23)C(=O)Cc2ccc(OC)cc2)c2cc(OCCCO)ccc2N1C(=O)c1ccc(-c2ccccc2)cc1` (stereo not given in full), the composite z-score in test [1] was 0.112; in [2], 0.0969; in test [3] it was -0.112; in test [4] it was -0.153; in test [5] it was -0.0051; in test [6], 0.497. The figures for the composite z-score in test [7], in [9] and in [10] were -0.359, 0.428 and -0.201, respectively. In test [8], the z-score was -1.39 (inactive).

`COC(=O)[C@@]1(Cc2ccccc2)[C@H]2c3cc(C(=O)N4CCCC4)n(CCc4ccccn4)c3C[C@H]2CN1C(=O)c1ccccc1`: the composite z-score is 0.223 in test [1]; 0.487 in [2]; -0.177 in test [3]; 0.283 in test [4]; 1.33 in [5]; 2.09 in test [6]. The composite z-score in test [7] is 1.35; in test [9], 1.18; in [10], 0.503. Besides, in test [8], the z-score was 2.95 (inactive).

As for `O=C1C2C=CC(C(O)C3CC=CCC3)N(Nc3ccccc3)C2C(=O)N1c1ccccc1` (stereo not given), the composite z-score was 0.877 in test [1]; -0.129 in [2]; 0.122 in test [3]; 0.397 in [4]; 1.61 in test [5]; 1.3 in test [6]. For the same molecule, the results for the composite z-score in [7], in [9] and in test [10] were 1.28, 1.89 and -0.323, respectively. Besides, the z-score in test [8] is -1.16 (inactive).

Regarding `COCC(=C=CC[C@H](O)c1ccc(CO)o1)CCO`, the composite z-score in test [1] is -0.254; in [2] it was -0.0406; in [3] it was 0.0154; in [4] it was 0.553; in test [5], -0.234; in [6] it was 1.19. Also, the composite z-score in [7] was found to be 1.23; in [9], 0.51; in [10], 0.382. Moreover, the z-score in test [8] was 0.461 (inactive).

On to `COc1ccc(CCNC(=O)[C@@]2(Sc3ccc(C)cc3)CC(=O)N(Cc3ccccc3C(F)(F)F)[C@@H]2c2ccc(CO)cc2I)cc1`, for which the composite z-score was 0.673 in test [1]; -1.11 in [2]; -0.156 in test [3]; 0.116 in test [4]; -1.11 in [5]; 1.99 in test [6]. For the same molecule, the composite z-score in test [7] is 1.01; in test [9], -0.261; in test [10] it was -0.236. In test [8], the z-score was -1.08 (inactive).

Turning to `[N-]=[N+]=Nc1ccccc1[C@@H]1OC(c2ccc(OCCCO)cc2)=N[C@]1(Cc1ccccc1)C(=O)O`, the composite z-score in test [1] is -0.0974; in test [2], 0.396; in test [3], -0.0178; in test [4], 0.366; in test [5], 0.828; in test [6], 1.42. The composite z-score in [7] was 1.22; in [9] it was 1.39; in test [10] it was -0.126. In addition, the z-score in [8] was 0.235 (inactive).

Regarding `COc1ccc([Si](C)(C)[C@@H]2[C@@H](CCO)O[C@]3(C(=O)N(Cc4ccccc4)c4ccc(N5C(=O)c6cccc7cccc5c67)cc43)[C@H]2C)cc1`, the composite z-score in test [1] was 0.107; in [2], -0.908; in [3] it was -0.0729; in test [4], -0.086; in test [5], -0.0923; in test [6], 0.367. For the same molecule, the composite z-score in test [7] was 0.609; in test [9] it was -0.175; in test [10] it was -0.271. The z-score in test [8] was 0.0135 (inactive).

Regarding `C#CCN([C@@H](Cc1ccccc1)C(=O)OC)[C@@H](/C=C/C1CC1)[C@H](O)Cc1ccccc1`, the composite z-score was 1.2 in [1]; 0.0218 in test [2]; -0.114 in test [3]; -0.181 in [4]; -0.875 in test [5]; -0.445 in test [6]. For the same molecule, the composite z-score is -0.351 in test [7], -0.283 in [9] and -0.169 in [10]. Moreover, the z-score in test [8] was -4.13 (inactive).

For the molecule `CC(C)N1C(=O)C[C@@](C(=O)O)(c2ccc([N+](=O)[O-])cc2)[C@H]1c1ccc(CO)cc1`, the composite z-score in test [1] is 1; in [2] it was 0.208; in test [3], -0.031; in test [4] it was 0.117; in test [5], -0.436; in test [6], 0.425. Further, the composite z-score in test [7] is 1.04; in test [9], -0.322; in [10] it was 0.0373. In [8], the z-score was 0.161 (inactive).

In the case of `CC(C)NC(=O)[C@@]1(C)c2ccccc2C(=O)N(Cc2ccc(OC(F)(F)F)cc2)[C@H]1c1ccc(CO)cc1`, the composite z-score in test [1] was 1.95; in test [2] it was -1.63; in test [3] it was -0.167; in [4] it was -0.546; in [5] it was -1.25; in test [6], 0.628. Moreover, the composite z-score is 0.865 in [7], -0.55 in test [9] and -0.28 in test [10]. Further, the z-score in test [8] is -3.14 (inactive).
